Reference: the supplement of paper PMC10600219
Over roughly 2,800 compounds, “cell viability relative to vehicle” has its median near 1.1; the lowest 2% begin near 0.19. For the sample, the lowest values were picked, then their nearest neighbours and some compounds at random.

system: NCI-H2228 parental; test: cell viability relative to vehicle (fraction of vehicle); NCI-H2228 is an ALK-positive lung cancer line and DTP means drug-tolerant persister; higher = less growth inhibition; conditions: 100 nM; treatment time 6 days
Outline: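 Drug-tolerant persister NCI-H2228 cells, produced by 13 days in 1000 nM of a targeted drug, and their parental counterparts were seeded into 384-well plates and, the following day, given the 3114-agent TargetMol anti-cancer compound library at 100 nM or DMSO vehicle. After 6 days, the CellTiter-Glo 3D Cell Viability Assay was used to read ATP. Each entry reports viability compared with vehicle-treated cells.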

SMILES	cell viability
C[C@H]1O[C@@H](O[C@H]2CC[C@@]3(C)[C@@H](CC[C@]4(C)[C@@H]3C=C[C@]35OC[C@@]6(CCC(C)(C)C[C@H]63)[C@@H](O)C[C@]54C)[C@]2(C)CO)[C@H](O)[C@@H](O[C@@H]2O[C@H](CO)[C@@H](O)[C@H](O)[C@H]2O)[C@H]1O [Saikosaponin A]	1.11
C/C1=C/CC[C@H](C)C(=O)C[C@@H](C(C)C)C(=O)C1 [Curdione]	1.07
O=C1c2cccc(O)c2C(=O)c2c(O)cccc21 [Antrapurol]	1.06
O=C1c2c(O)ccc(O)c2C(=O)c2c(NCCNCCO)ccc(NCCNCCO)c21 [Mitoxantrone]	0.132
NCCNc1ccc(NCCN)c2c1C(=O)c1ccncc1C2=O [Pixantrone dimaleate]	0.405
COc1ccc(S(=O)(=O)N[C@@H](CNc2nc(C)nc(N3CCC(c4ccc5c(n4)NCCC5)CC3)c2C)C(=O)O)cc1	0.705
COc1ccc2c(c1)C(c1ccc(F)cc1)=C(CN1CCCC1)CO2	1.1
COc1cc2ncnc(Nc3ccc(O)cc3)c2cc1OC	1.02
CC(=O)O[C@H]1C(=O)[C@@]2(C)[C@H]([C@H](OC(=O)c3ccccc3)[C@]3(O)C[C@H](OC(=O)[C@H](O)[C@@H](NC(=O)c4ccccc4)c4ccccc4)C(C)=C1C3(C)C)[C@]1(OC(C)=O)CO[C@@H]1C[C@@H]2O [Paclitaxel]	0.128
CC(=O)O[C@@]12CO[C@@H]1C[C@H](O)[C@@]1(C)C(=O)[C@H](O)C3=C(C)[C@@H](OC(=O)[C@H](O)[C@@H](NC(=O)OC(C)(C)C)c4ccccc4)C[C@@](O)([C@@H](OC(=O)c4ccccc4)[C@H]21)C3(C)C [Docetaxel trihydrate]	0.154
CC(=O)O[C@@]12CO[C@@H]1C[C@H](O)[C@@]1(C)C(=O)[C@H](O)C3=C(C)[C@@H](OC(=O)[C@H](O)[C@@H](NC(=O)OC(C)(C)C)c4ccccc4)C[C@@](O)([C@@H](OC(=O)c4ccccc4)[C@H]21)C3(C)C [Docetaxel]	0.118
CO[C@H]1C(=O)[C@]2(C)[C@@H](OC)C[C@H]3OC[C@@]3(OC(C)=O)[C@H]2[C@H](OC(=O)c2ccccc2)[C@]2(O)C[C@H](OC(=O)[C@H](O)[C@@H](NC(=O)OC(C)(C)C)c3ccccc3)C(C)=C1C2(C)C [Cabazitaxel]	0.2
CC(C)NCC(O)COc1ccc(COCCOC(C)C)cc1 (racemic) [(±)-Bisoprolol hemifumarate]	1.14
CC(C)(O)[C@H]1CC[C@H](Nc2ccc3ncc(-c4cccc(C(F)(F)F)c4)n3n2)CC1	0.928
COc1cc2c(c(OC)c1OC)-c1c(cc(OC)c(OC)c1OC)CC(C)C(C)C2 (configuration not stated) [Schizandrin A]	1.11
CC(C)c1c(-c2ccccc2)nc2c(C#N)c[nH]n2c1=O	1.1
COC(=O)C[C@](O)(CCCC(C)(C)O)C(=O)O[C@@H]1C(OC)=C[C@]23CCCN2CCc2cc4c(cc2[C@H]13)OCO4 [Homoharringtonine]	0.162
COc1c2c(cc3oc(CO[C@@H]4O[C@H](CO)[C@@H](O)[C@H](O)[C@H]4O)cc(=O)c13)O[C@H](C(C)(C)O)C2 [Cimifugin beta-D-glucopyranoside]	1.09
C=C[C@H]1[C@H](O[C@@H]2O[C@H](CO)[C@@H](O)[C@H](O)[C@H]2O)OC=C2C(=O)OCC[C@]21O [Swertiamarin]	1.11
CCCCCCCCCCCCCCCC(=O)O [Palmitic acid]	1.02
O=C1O[C@H]2[C@@H]3OC(=O)c4cc(O)c(O)c(O)c4-c4c(cc(O)c(O)c4O)C(=O)OC[C@H]2O[C@@H](OC(=O)c2cc(O)c(O)c(O)c2)[C@@H]3OC(=O)c2cc(O)c(O)c3c2[C@@H]2C1=CC(=O)[C@](O)(O3)C2(O)O [Geraniin]	0.981
COc1cc(N2CCC(N3CCN(C)CC3)CC2)ccc1Nc1ncc(Cl)c(-c2c[nH]c3ccccc23)n1	0.358
COc1cc(C(C)C)c(Oc2cnc(N)nc2N)cc1I	1.16
C/C(=C\c1csc(C)n1)[C@@H]1C[C@@H]2O[C@]2(C)CCC[C@H](C)[C@H](O)[C@@H](C)C(=O)C(C)(C)[C@@H](O)CC(=O)N1 [Ixabepilone]	0.119
C[C@H](CCC(=O)NCC(=O)O)[C@H]1CC[C@H]2[C@@H]3[C@H](O)C[C@@H]4C[C@H](O)CC[C@]4(C)[C@H]3CC[C@]12C [Glycochenodeoxycholic Acid]	1.02
CC(=O)OC(C)C(C)C(=O)OCC12C3CC(C)(C)[C@H](O[C@@H]1C[C@]1(C)C3=CCC3C4(C)CCC(O[C@@H]5O[C@H](C(=O)O)[C@@H](O[C@H]6O[C@H](CO)[C@@H](O)[C@H](O)[C@H]6O)[C@H](O)[C@H]5O[C@@H]5OC[C@@H](O)[C@H](O)[C@H]5O)[C@](C)(CO)C4CCC31C)C2O (some centres not stated) [Sodium Aescinate]	1.1
O=S(=O)(CCC(F)=C(F)F)c1ncc(Cl)s1 [Fluensulfone]	1.07
